Reference: PubChem BioAssay AID1063 (University of Pittsburgh Molecular Library Screening Center, 2008)
About 18,000 (9%) of roughly 200,000 compounds were called active. The list comes from a sample in which actives are over-represented; it also holds similar structures and randomly drawn compounds. Unmarked numbers belong to inactive results. No stated cut-off is given here; in the data, active means inhibition above about 50%; inactive means the rest.

Experiment: antileishmanial activity against promastigotes – primary screen (AID 1063);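 further: promastigotes grown with compound for 44 hours at 28 °C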
Details: Leishmania major promastigotes, resazurin fluorescence viability; at 10 µM; stronger effect = higher value

Compound | inhibition
CCCCCOc1ccc(CSC2=NCCN2)cc1[N+](=O)[O-] | 88.3% (active)
O=C(CSc1nnc(-c2ccc([N+](=O)[O-])cc2)o1)Nc1ccccn1 | 6.18%
CN(C)CCCN(C(=O)COc1ccccc1)c1nc2c(Cl)cccc2s1 | 1.9%
COc1ccc(C(=O)ON=C2c3ccccc3-c3ccccc32)cc1OC | -6.29%
CN1C(=O)/C(=C/C=C2\SCCN2C)OC1=S | 12.9%
NC(=O)c1ccc(N2CCOCC2)nc1 | 2.59%
CCOc1ccc(C(=O)Nc2cccc(-c3ccc4nncn4n3)c2)cc1 | -2.57%
CN(C)c1nnnn1-c1ccc(Cl)cc1 | 2.19%
O=C(CN1CCC(O)(c2ccccc2)CC1)Nc1ccc2c(c1)OCCO2 | 3.55%
O=C(Nc1ccc(S(=O)(=O)Nc2ncccn2)cc1)c1cncc(Br)c1 | -5.97%
COc1ccccc1N(C)S(=O)(=O)c1ccc(Cl)c(C(=O)N2CCC(C(N)=O)CC2)c1 | -3.28%
COc1ccc(Cl)cc1N(CC(=O)N/N=C/c1ccc(OCC(N)=O)cc1)S(C)(=O)=O | 30.9%
CN(C)S(=O)(=O)c1cc(NC(=O)CN2C(=O)NC3(CCCc4ccccc43)C2=O)ccc1Cl (stereo unspecified) | 57.4% (active)
CCc1nnc(NC(=O)CCC(=O)O)s1 | -2.47%
O=C(C(Cc1ccccc1)n1cccc1)N1CCN(C2CCCCC2)CC1 (stereo unspecified) | 83% (active)
CC(=O)Nc1ccccc1NC(=O)c1cc(C)cc(C)c1 | -0.58%
CC1(C)CC(CCC(=O)Nc2ccccc2Cl)C(=O)O1 (stereo unspecified) | -7.36%
OC(COc1cccc2ccccc12)CN1CCN(c2ccccn2)CC1 (stereo unspecified) | -1.28%
CC(=O)Oc1ccc(C(=O)Nc2nccs2)cc1 | -7.34%
CN(C)CCCNC(=O)/C=C/c1ccc(OCc2c(F)cccc2Cl)cc1 | 89.1% (active)
Cc1cc(C)c2nc(SCC(=O)N(C)C3CCS(=O)(=O)C3)cc(C)c2c1 (stereo unspecified) | 0.72%

Compound | inhibition
Cc1ccc(-c2nn(-c3cccc(F)c3)cc2CNCCc2ccncc2)o1 | 56.8% (active)
Cc1ccc(SC(C)C(=O)NCc2ccc(F)cc2)cc1 (stereo unspecified) | -1.71%
COc1ccc(-c2ccc(CNCCCN3CCOCC3)o2)cc1Cl | 40%
Cc1ccc(Nc2nc(CSc3nnnn3-c3ccccc3)cc(=O)[nH]2)cc1 | 97.7% (active)
CCOC(=O)Cn1c(=O)oc2cc(S(=O)(=O)NCC3CCCO3)ccc21 (stereo unspecified) | -5.87%
O=C(CCS(=O)(=O)Cc1ccccc1)Nc1ccc2c(c1)OCCO2 | -2.36%
CN1CCN(c2ccc([N+](=O)[O-])c(Sc3nc4ccccc4[nH]3)c2)CC1 | 57% (active)
O=C(CSc1nnc(-c2ccncc2)n1-c1ccc(Cl)cc1)Nc1ccc(C(=O)O)cc1 | -7.6%
Cc1cc(/C=C(/C#N)C(=O)Nc2ccc(Cl)cc2)c(C)n1-c1cccnc1 | 56.9% (active)
COc1ccc(C2Nc3ccccc3C(=O)N2Cc2ccccc2)cc1Cn1nnc2ccccc21 (stereo unspecified) | 97% (active)
CCNC(=S)NNC(=O)C1CCN(Cc2ccccc2)CC1 | -3.47%
CC(C)(C)N(CC#CCC(O)(c1ccccc1)C1CCCC1)CCO (stereo unspecified) | 3.46%
O=C(c1cccs1)N1CCN(C(=O)N2CCOCC2)CC1 | -6.96%
CCc1ccccc1NC(=O)c1cccs1 | -2.12%
Cc1sc2c(c1C)c(=O)n(-c1ccccc1)c(=O)n2CC(=O)NCC1CCCO1 (stereo unspecified) | -0.67%
COC(=O)Cc1ccc(NC(=S)NCc2ccco2)cc1 | -3.07%
Cc1cccc(C(=O)Nc2ccc3c(c2)C(=O)N(CC(C)C)C3=O)c1 | -9.76%
Cc1cc(NC(=O)CCC2COc3ccccc3O2)no1 (stereo unspecified) | -5.57%
O=C(Nc1cccc(CCc2ccccn2)c1)c1ccc(Cl)cc1 | 2.49%
COc1ccc(/C=C/C(=O)Nc2cccnc2)cc1OC | -4.52%
CCN1CCc2nc(NC(=O)c3cc(F)c(F)cc3Cl)sc2C1 | -0.49%

Compound | inhibition
Cn1c(NN)nc2sc3c(c2c1=O)CCC3 | -2.23%
COc1ccc(CCNC(=O)CCCCn2c(=O)[nH]c3ccccc3c2=O)cc1OC | 1.29%
Cn1c(=N)n(CC(O)c2ccccc2)c2ccccc21 (stereo unspecified) | 3.48%
CCOc1ccc(-n2c(O)c(/C=N/Nc3nc(C)cc(C)n3)c3ccccc3c2=O)cc1 | 14%
Cc1cc(C(=O)COc2ccccc2[N+](=O)[O-])c(C)n1-c1cccc(S(=O)(=O)N2CCOCC2)c1 | 98.9% (active)
CCOc1cccc(SCc2noc(C(=O)NC(C)C)c2C(=O)O)c1 | -11.1%
C=C(C)c1cccc(C(C)(C)NC(=O)NCCN(CC)CC)c1 | 4.54%
Cc1cc2cc(CN(Cc3cccs3)Cc3nnnn3CC3CCCO3)c(=O)[nH]c2cc1C (stereo unspecified) | 21.2%
Cc1cc(C)n(CC(O)CN(c2ccccc2)S(=O)(=O)c2ccc3ccccc3c2)n1 (stereo unspecified) | 61.1% (active)
Cc1ccc(-c2n[nH]c(=S)n2/N=C/c2cc3c(cc2[N+](=O)[O-])OCO3)cc1 | -0.37%
Cc1ccsc1C(=O)N/N=C/c1ccc([N+](=O)[O-])cc1 | -8.42%
O=C(CCC1CCCN(Cc2ccc(O)c(Cl)c2)C1)NCc1ccccc1F (stereo unspecified) | 45.2%
O=C(Nc1ccc2nccnc2c1)c1ccco1 | -6.2%
Cc1c(Cl)cccc1NC(=O)CSc1ccc(-c2cccnc2)nn1 | 10.9%
CC1Cc2ccccc2N1C(=O)CSc1nnc(-c2ccc(S(=O)(=O)N3CCCC3)cc2)n1C (stereo unspecified) | 97.9% (active)
CCN1CCN(C(=O)c2ccccc2N(C)S(=O)(=O)c2ccc(C)cc2)CC1 | -0.79%
Fc1ccccc1Cn1cnc(NC(=S)NCCc2ccccc2)n1 | -2.69%
Oc1ccc(Cl)cc1/C=N/c1nc2ccccc2[nH]1 | 63% (active)
COc1ccc(NS(=O)(=O)c2ccc(NC(C)=O)cc2)cc1OC | -3.17%
